In PubChem BioAssay (Tox21):
Inconclusive results are not listed. Where a call stands in place of a potency, no number is given. The source made the active and inactive calls. Unless noted, the call rests on the fitted dose curve; in most records, active means well fitted curve in the direction sought with a large enough effect in the repeat runs; inconclusive means weak or mixed curves; inactive means no such curve, though single readings can be large; an effect the other way counts as inactive or inconclusive.

Legend:
[1] = target: Acetylcholinesterase (Homo sapiens) (UniProt P22303); experiment: Acetylcholinesterase (AChE) small molecule antagonists: fluorescence cell-based qHTS assay (AID 1347398; calls by dose curve; further: nearly all actives have a fitted effect of over 50% in size; further: potency means the concentration at half of the fitted maximal effect); details: Potency: AChE activity
In short: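 Human SH-SY5Y cells were plated overnight at 37 C, exposed to compound for 30 min at 37 C, 5% CO2, then given acetylthiocholine plus Thiolite Green for 40 min at room temperature; thiocholine fluorescence (Ex/Em 490/520 nm) reports endogenous AChE activity.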

[2] = target: Acetylcholinesterase (Homo sapiens) (UniProt P22303); experiment: Acetylcholinesterase (AChE) small molecule antagonists: enzyme-based qHTS assay with human liver microsomes (AID 1347399; calls by dose curve; further: nearly all actives have a fitted effect of over 60% in size); details: Potency: qHTS inhibition
In short: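 Recombinant human AChE (50 mU/mL in the enzyme mix) and human liver microsomes (0.25 mg/mL final) were preincubated with compound and NADPH (0.25 mg/mL final) for 30 min at 37 C. Acetylthiocholine/DTNB was then added; thiocholine was read colorimetrically after 10 min at room temperature.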

[3] = target: Cytochrome P450 2D6 (Homo sapiens) (UniProt P10635); experiment: Cytochrome P450 Family 2 Subfamily D Member 6 (CYP2D6) small molecule antagonists: luciferase reporter qHTS assay (AID 1671196); further: nearly all actives have a fitted effect of over 50% in size; further: potency means the concentration at half of the fitted maximal effect
In short: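 Inhibition of CYP2D6 was gauged by loss of luminescence, since light produced tracks the luciferin generated from a proluciferin substrate. A 10 min room-temperature preincubation preceded 1 h NADPH-supported turnover.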

[4] = target: Cytochrome P450 2C19 (Homo sapiens) (UniProt P33261); experiment: Cytochrome P450 Family 2 Subfamily C Member 19 (CYP2C19) small molecule antagonists: luciferase reporter qHTS assay (AID 1671197); further: nearly all actives have a fitted effect of over 65% in size; further: potency means the concentration at half of the fitted maximal effect
In short: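 Compounds were tested on CYP2C19 activity via proluciferin conversion to luciferin. The 37C, 1 h reaction followed NADPH addition; detection reagent stopped it.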

[5] = target: Cytochrome P450 2C9 (Homo sapiens) (UniProt P11712); experiment: Cytochrome P450 Family 2 Subfamily C Member 9 (CYP2C9) small molecule antagonists: luciferase reporter qHTS assay (AID 1671198); further: nearly all actives have a fitted effect of over 50% in size; further: potency means the concentration at half of the fitted maximal effect
In short: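 CYP2C9 activity was measured with a P450-Glo proluciferin substrate. Enzyme–substrate mix was held with compound for 10 min at room temperature, then NADPH regeneration solution was added for 1 h at 37C. Luciferin product was read as luminescence.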

[6] = target: Cytochrome P450 1A2 (Homo sapiens) (UniProt P05177); experiment: Cytochrome P450 Family 1 Subfamily A Member 2 (CYP1A2) small molecule antagonists: luciferase reporter qHTS assay (AID 1671199); further: nearly all actives have a fitted effect of over 50% in size; further: potency means the concentration at half of the fitted maximal effect
In short: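 Signal from luciferin formed by CYP1A2 from a proluciferin substrate is read as luminescence, expressed in relative luminescence units. Compounds sit with enzyme 10 min, NADPH-driven reaction runs 1 h, all at room temperature.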

[7] = target: Voltage-gated inwardly rectifying potassium channel KCNH2 (Homo sapiens) (UniProt Q12809); experiment: Human Ether-a-go-go-Related Gene (hERG) channel small molecule antagonists: fluorescence cell-based qHTS assay (AID 1671200); further: nearly all actives have a fitted effect of over 50% in size; further: potency means the concentration at half of the fitted maximal effect
In short: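 Channel function was assessed by thallium flux. Cells seeded the previous day and kept at 37 C took up FluxOR II dye over 1 h in the dark at room temperature, then sat another 10 min before stimulation.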

[8] = target: Cytochrome P450 3A4 (Homo sapiens) (UniProt P08684); experiment: Cytochrome P450 Family 3 Subfamily A Member 4 (CYP3A4) small molecule antagonists: luciferase reporter qHTS assay (AID 1671201); further: nearly all actives have a fitted effect of over 50% in size; further: potency means the concentration at half of the fitted maximal effect
In short: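 Compounds in DMSO were pin-transferred onto CYP3A4 enzyme-substrate mix and held 10 min at room temperature. NADPH regenerating solution started the reaction for 1 h; luciferin detection reagent stopped it, and luminescence was read after 20 min.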

Sequence of Cytochrome P450 2D6 (Homo sapiens) (P10635 whole entry, looked up): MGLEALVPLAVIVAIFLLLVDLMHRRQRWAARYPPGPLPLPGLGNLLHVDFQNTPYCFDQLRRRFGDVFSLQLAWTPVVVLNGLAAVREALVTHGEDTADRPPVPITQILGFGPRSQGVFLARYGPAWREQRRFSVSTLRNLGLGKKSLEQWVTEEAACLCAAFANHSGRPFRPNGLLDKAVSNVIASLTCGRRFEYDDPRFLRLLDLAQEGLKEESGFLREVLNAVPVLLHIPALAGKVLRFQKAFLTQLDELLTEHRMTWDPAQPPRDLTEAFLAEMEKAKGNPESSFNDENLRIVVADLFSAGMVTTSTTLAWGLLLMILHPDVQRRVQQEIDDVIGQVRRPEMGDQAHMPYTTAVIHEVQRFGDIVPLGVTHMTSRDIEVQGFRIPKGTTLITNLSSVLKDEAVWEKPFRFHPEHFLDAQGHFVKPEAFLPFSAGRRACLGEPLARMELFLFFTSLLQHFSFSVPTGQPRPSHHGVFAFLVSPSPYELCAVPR
Sequence of Voltage-gated inwardly rectifying potassium channel KCNH2 (Homo sapiens) (Q12809 whole entry, looked up): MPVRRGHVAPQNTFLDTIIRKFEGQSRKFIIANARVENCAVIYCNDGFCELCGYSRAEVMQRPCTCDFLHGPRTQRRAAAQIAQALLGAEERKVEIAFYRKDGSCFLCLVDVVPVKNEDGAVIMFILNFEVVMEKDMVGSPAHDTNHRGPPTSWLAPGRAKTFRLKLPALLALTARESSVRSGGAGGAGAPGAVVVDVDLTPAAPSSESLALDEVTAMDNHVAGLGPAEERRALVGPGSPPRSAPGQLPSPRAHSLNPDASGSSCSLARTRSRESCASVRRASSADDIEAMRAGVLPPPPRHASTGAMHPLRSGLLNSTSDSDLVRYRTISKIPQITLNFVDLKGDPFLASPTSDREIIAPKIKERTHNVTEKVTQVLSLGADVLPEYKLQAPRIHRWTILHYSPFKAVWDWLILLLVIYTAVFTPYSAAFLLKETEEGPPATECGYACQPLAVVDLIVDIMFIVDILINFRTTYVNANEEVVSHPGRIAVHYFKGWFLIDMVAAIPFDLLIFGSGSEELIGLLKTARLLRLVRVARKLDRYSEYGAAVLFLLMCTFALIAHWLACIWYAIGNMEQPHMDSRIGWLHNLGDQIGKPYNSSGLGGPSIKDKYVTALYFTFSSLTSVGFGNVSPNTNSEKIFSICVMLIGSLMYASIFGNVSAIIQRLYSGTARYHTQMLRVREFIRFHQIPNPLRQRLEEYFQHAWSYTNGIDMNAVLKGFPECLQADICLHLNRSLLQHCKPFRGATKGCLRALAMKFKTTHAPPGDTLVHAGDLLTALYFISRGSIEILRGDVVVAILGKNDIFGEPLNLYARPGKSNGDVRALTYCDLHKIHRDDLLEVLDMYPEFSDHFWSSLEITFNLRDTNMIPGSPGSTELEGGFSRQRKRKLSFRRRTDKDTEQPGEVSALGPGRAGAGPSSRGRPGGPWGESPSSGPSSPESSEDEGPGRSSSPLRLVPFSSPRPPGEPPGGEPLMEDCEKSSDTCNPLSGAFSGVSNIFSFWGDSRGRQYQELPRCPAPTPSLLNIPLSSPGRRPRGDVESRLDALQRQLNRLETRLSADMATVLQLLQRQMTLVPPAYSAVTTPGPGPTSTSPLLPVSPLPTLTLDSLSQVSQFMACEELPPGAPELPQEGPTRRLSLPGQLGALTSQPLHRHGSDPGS
Sequence of Cytochrome P450 2C9 (Homo sapiens) (P11712 whole entry, looked up): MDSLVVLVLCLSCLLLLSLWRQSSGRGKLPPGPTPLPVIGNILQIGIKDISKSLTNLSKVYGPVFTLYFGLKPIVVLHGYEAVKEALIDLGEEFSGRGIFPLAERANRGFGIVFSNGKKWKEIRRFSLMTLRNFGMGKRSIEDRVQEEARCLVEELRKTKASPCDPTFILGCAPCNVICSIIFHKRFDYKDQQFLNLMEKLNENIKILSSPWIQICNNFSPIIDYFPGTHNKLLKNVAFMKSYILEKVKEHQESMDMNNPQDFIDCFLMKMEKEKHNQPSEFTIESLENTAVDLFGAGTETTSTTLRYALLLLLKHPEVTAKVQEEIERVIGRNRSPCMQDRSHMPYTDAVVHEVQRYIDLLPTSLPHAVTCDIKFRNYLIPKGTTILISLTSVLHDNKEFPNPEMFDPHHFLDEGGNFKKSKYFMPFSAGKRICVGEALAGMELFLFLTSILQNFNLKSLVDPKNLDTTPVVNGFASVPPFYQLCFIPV
Sequence of Acetylcholinesterase (Homo sapiens) (P22303 whole entry, looked up): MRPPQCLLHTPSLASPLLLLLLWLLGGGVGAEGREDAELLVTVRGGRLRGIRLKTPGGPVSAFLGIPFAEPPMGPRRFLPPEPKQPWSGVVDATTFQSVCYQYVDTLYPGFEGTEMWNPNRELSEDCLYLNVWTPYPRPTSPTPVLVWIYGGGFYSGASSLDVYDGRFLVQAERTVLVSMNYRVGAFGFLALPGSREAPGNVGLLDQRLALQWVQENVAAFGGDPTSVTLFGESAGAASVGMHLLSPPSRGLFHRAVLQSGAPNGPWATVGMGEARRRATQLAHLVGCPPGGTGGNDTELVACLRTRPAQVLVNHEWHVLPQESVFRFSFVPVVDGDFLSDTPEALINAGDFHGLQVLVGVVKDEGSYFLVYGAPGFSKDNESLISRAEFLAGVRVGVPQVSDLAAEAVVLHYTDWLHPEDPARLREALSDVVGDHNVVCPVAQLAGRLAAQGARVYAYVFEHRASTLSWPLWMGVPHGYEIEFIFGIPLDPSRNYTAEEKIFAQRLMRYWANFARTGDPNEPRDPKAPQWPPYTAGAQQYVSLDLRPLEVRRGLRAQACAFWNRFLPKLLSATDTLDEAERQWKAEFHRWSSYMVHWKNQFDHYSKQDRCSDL
Sequence of Cytochrome P450 3A4 (Homo sapiens) (P08684 whole entry, looked up): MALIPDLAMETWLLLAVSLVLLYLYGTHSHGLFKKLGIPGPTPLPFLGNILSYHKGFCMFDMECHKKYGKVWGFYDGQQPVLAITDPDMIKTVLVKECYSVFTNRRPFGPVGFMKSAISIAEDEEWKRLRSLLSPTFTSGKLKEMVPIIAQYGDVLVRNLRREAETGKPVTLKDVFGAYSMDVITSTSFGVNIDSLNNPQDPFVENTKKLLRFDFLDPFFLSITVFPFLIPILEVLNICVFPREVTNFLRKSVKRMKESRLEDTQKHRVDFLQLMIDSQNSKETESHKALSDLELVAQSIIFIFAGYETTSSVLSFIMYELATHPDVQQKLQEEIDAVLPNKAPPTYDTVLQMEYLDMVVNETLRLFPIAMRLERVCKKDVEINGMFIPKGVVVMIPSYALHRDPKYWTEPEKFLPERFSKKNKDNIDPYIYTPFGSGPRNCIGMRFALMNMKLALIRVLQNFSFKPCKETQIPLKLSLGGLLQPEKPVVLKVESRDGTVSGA
Sequence of Cytochrome P450 2C19 (Homo sapiens) (P33261 whole entry, looked up): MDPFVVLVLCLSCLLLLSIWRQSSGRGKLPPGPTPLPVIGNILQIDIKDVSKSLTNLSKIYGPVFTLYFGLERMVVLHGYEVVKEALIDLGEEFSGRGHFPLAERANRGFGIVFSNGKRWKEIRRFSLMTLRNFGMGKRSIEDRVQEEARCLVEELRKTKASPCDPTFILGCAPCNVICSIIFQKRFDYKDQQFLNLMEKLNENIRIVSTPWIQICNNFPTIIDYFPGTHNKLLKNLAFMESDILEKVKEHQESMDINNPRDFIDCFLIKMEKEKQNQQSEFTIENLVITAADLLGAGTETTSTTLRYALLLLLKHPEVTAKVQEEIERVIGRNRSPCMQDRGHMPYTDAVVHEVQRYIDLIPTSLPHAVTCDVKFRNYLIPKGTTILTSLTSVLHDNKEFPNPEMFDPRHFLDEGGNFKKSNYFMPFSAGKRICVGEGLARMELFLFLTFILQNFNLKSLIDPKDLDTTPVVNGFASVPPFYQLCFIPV
Sequence of Cytochrome P450 1A2 (Homo sapiens) (P05177 whole entry, looked up): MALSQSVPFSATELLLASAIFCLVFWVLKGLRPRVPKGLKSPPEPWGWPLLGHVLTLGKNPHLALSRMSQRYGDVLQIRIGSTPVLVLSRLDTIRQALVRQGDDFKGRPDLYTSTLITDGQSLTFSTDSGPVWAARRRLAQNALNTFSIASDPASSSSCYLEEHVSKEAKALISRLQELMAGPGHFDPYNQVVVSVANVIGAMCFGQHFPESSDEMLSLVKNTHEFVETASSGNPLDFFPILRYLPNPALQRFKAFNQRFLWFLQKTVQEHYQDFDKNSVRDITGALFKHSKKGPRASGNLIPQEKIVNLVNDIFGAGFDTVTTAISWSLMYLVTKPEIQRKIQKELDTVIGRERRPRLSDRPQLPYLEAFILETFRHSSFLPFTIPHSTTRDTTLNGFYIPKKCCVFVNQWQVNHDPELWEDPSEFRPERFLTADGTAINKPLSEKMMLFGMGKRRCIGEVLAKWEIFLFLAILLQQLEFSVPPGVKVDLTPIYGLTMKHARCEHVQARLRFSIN

Row | Compound | Potency [1] | Potency [2] | Potency [3] | Potency [4] | Potency [5] | Potency [6] | Potency [7] | Potency [8]
1 | BrCC(Br)(Br)Br | inactive | inactive | inactive | inactive | inactive | inactive | inactive | inactive
2 | C[C@@H]1CC2=CC(=O)CC[C@@H]2[C@H]2CC[C@@]3(C)[C@@H](CC[C@]3(C)O)[C@@H]21 | inactive | inactive | inactive | 8.71 µM (active) |  | inactive | inactive | 
3 | CCCCC/C=C\C/C=C\C/C=C\C/C=C\CCCC(=O)NCC(=O)O | inactive | inactive | 15.5 µM (active) | inactive | 13.8 µM (active) | inactive | inactive | inactive
4 | Cc1ccc2cc3c(ccc4ccccc43)c3c2c1CC3 | inactive | inactive | inactive | 40 µM (active) | 5.65 µM (active) | 0.449 µM (active) | inactive | 8.96 µM (active)
5 | ClCBr | inactive | inactive | inactive | inactive | inactive | inactive | inactive | inactive
6 | COc1nc(C)nc(NC(=O)NS(=O)(=O)c2ccccc2Cl)n1 | inactive | inactive | inactive | inactive | inactive |  | inactive | inactive
7 | O=[N+]([O-])C(Br)Br | inactive | inactive | inactive | inactive | inactive | inactive | inactive | inactive
8 | N#Cc1c[nH]cc1-c1cccc2c1OC(F)(F)O2 | inactive | inactive | inactive | 5.64 µM (active) | 20 µM (active) | 1.59 µM (active) | inactive | inactive
9 | CCCCN(CCCC)C(=S)[S-].CCCCN(CCCC)C(=S)[S-].[Ni+2] | inactive | inactive | inactive | inactive | inactive | inactive | inactive | inactive
10 | CC(=O)[O][Sn]([c]1ccccc1)([c]1ccccc1)[c]1ccccc1 | inactive | inactive | 0.2 µM (active) | 5.03 µM (active) | 0.894 µM (active) |  | 1.1 µM (active) | 12.6 µM (active)
11 | CC(=O)[O][Pb]([c]1ccccc1)([c]1ccccc1)[c]1ccccc1 | inactive | inactive | 22.4 µM (active) | 8.94 µM (active) | 3.17 µM (active) | 39.9 µM (active) |  | 10 µM (active)
12 | BrCCCBr | inactive | inactive | inactive | inactive | inactive |  | inactive | inactive
13 | CCN(CC)CCc1c[nH]c2ccccc12 | inactive | inactive | 5.26 µM (active) | inactive | inactive | 52.6 µM (active) | inactive | inactive
14 | Cc1c([N+](=O)[O-])c(C)c([N+](=O)[O-])c(C(C)(C)C)c1[N+](=O)[O-] | inactive | inactive | inactive | inactive | inactive | 5.03 µM (active) |  | inactive
15 | CC(C)NCC(O)c1ccccc1Cl (stereo unspecified) | inactive | inactive | 7.76 µM (active) | inactive | inactive | inactive | inactive | inactive
16 | CCCCc1ccccc1 | inactive | inactive | inactive | inactive | inactive | inactive | inactive | inactive
17 | COC(=O)c1cc(Oc2ccc(Cl)cc2Cl)ccc1[N+](=O)[O-] | inactive | inactive | 22.4 µM (active) | 2.52 µM (active) | 7.1 µM (active) | 15.9 µM (active) | 17.4 µM (active) | inactive
18 | CN(C)c1ccc(N)cc1 | 11 µM (active) | inactive | 24.6 µM (active) | 7.78 µM (active) | 31 µM (active) | 12.3 µM (active) |  | 19.5 µM (active)
